Test results: the supplement of paper PMC5641865, “A screen for kinase inhibitors identifies antimicrobial imidazopyridine aminofurazans as specific inhibitors of the Listeria monocytogenes PASTA kinase PrkA” (The Journal of Biological Chemistry, 2017)
± gives the standard deviation of the averaged measurements.

System: Listeria monocytogenes 10403S
Assay: growth inhibition relative to ceftriaxone-alone control; higher = stronger potentiation of ceftriaxone growth inhibition
Conditions: 10 µM; ceftriaxone 1 ug/ml; 12 h
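Further: End-point A600 read in BHI broth at 37 °C with 2% DMSO, inhibition computed as (1 − OD with compound plus ceftriaxone ÷ OD with ceftriaxone only) × 100.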

| SMILES | growth inhibition [%] |
| --- | --- |
| COC[C@H]1OC(=O)c2coc3c2[C@@]1(C)C1=C(C3=O)[C@@H]2CCC(=O)[C@@]2(C)C[C@H]1OC(C)=O [Wortmannin] | 2.26 ± 1.5 |
| Cc1ccccc1-n1c(Cn2cnc3c(N)ncnc32)nc2cccc(C)c2c1=O | -7.86 ± 4.1 |
| O=c1[nH]c2ccc(Cl)cc2c(N[C@@H]2CN3CCC2CC3)c1-c1nc2ccccc2[nH]1 | 96.1 ± 3.4 |
| CN[C@@H]1C[C@H]2O[C@@](C)([C@@H]1OC)n1c3ccccc3c3c4c(c5c6ccccc6n2c5c31)C(=O)NC4 [Staurosporine] | 102 ± 5 |
| CNC(=O)Oc1cc(C)c(/C=C/c2cncc(C(=O)NC)c2)c(C)c1 | 3.06 ± 7 |
| Cc1ccccc1-n1c(Cn2ncc3c(N)ncnc32)nc2cccc(C)c2c1=O | 15.4 ± 13 |
| Cn1cc(C2=C(c3cn(C4CCN(Cc5ccccn5)CC4)c4ccccc34)C(=O)NC2=O)c2ccccc21 | 40.6 ± 17 |
| CCN1CCN(C(=O)Cc2ccc(Nc3ncc(F)c(Nc4ccc(C(=O)Nc5ccccc5Cl)cc4)n3)cc2)CC1 [Aurora A Inhibitor I] | 7.11 ± 13 |
| CC(C)(C)c1cc(C=C(C#N)C#N)cc(Br)c1O | 103 ± 6.1 |
